In the library only some 3.6% were active in any assay of this set; here they are far more common.
Hsp90 Hop PPI – changes Hsp90-Hop TPR2A binding signal, up or down; AlphaScreen TPR2A-His6 binding biotin-Hsp90 C-terminal peptide; Potency, µM (series often up to 57 µM); 71,000 tested, 0.44% active; AID 595; active means well fitted curve in either direction with a large enough effect; inconclusive means small, poorly fitted or top-dose-only effect, or another doubt
CRE Fsk mod – alters forskolin-stimulated CRE reporter signaling in CHO cells; CHO CRE-bla reporter (cAMP response element driving beta-lactamase), forskolin EC10, beta-lactamase ratio; Potency, µM (titrated, usually from 38.2 µM), usual class: activators; 71,000 tested, 2.5% active; AID 662; active means well fitted activation curve with a large enough effect in the signal ratio, with a control signal flat, not every such curve was filed as active; inconclusive means small, poorly fitted or top-dose-only effect, or effect the other way, or a change in a side signal; the % refers to the signal ratio
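Modulation of forskolin-driven signalling is measured in CHO cells carrying a CRE-controlled beta-lactamase reporter. Cells are stimulated with EC10 NKH 477 in the presence of titrated compound for 3 h at 37 °C, then loaded with CCF4 for 2 h at room temperature.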
IkB signaling – IkB pathway inhibition in ABC-DLBCL cells; Potency, µM (top dose mostly 57.1 µM); AID 445; ABC-DLBCL IkBa-CBG/CBR dual luciferase ratio, 4 h; response scale: scaled: untreated 0%, proteasome inhibitor 100%; 110,000 tested, 0.04% active; active means well fitted curve in the direction sought with a large enough effect in the signal ratio, not every such curve was filed as active; inconclusive means small, poorly fitted or top-dose-only effect, or a change in a side signal; the % refers to the signal ratio;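 further: the direction sought is a rising ratio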
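Curves were fitted separately to fusion (green), unfused (red) and ratio luminescence, then classed by r2, magnitude and activity. Cells: OCI-Ly3, 4 h compound plus doxycycline at 37C; 10 uM MG-132 defined full response.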
ALOX15 inhib – inhibitors of human 15-lipoxygenase (ALOX15); P16050; purified 15hLO-1, xylenol orange hydroperoxide absorbance; Potency, µM (titrated, usually from 57.1 µM), usual class: inhibitors; 74,000 tested, 1.4% active; AID 887; further: nearly all actives have a fitted effect of over 55% in size
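Purified human 15hLO-1 (40 nM) in 25 mM Hepes pH 7.5, 0.01% Triton X-100, preincubated 15 min RT with compound, then 50 uM arachidonic acid for 6 min. Hydroperoxide read by ferrous/xylenol orange, 30 min; 573/405 nm absorbance ratio gave progress.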
Tau fil binding – binders of human tau filaments; Potency, µM (top dose mostly 57.1 µM); P10636; recombinant tau filaments, thioflavin S fluorescence, 15 h; filaments grown with octadecylsulfate alongside compound; AID 596; 71,000 tested, 2% active;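 further: actives lower thioflavin S fluorescence by blocking filaments or displacing dye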
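Tau 2 uM in ThS buffer dispensed; compound added; 60 uM ODS added (finals 1 uM tau, 30 uM ODS); 15 h 37 C; fluor ex450/em510.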
tau ThS displ – displaces Thioflavin S from human tau filaments. Potency, µM. recombinant tau filaments, Thioflavin S fluorescence displacement. 60 tested, 40% active. shares compounds with Tau fil binding; calls by dose curve
aSyn ThS bind – alpha-synuclein fibril binding by ThS displacement. shares compounds with Tau fil binding. recombinant alpha-synuclein fibrils, ThS fluorescence displacement. Potency, µM. 60 tested, 40% active. AID 937; calls by dose curve
Abeta ThS bind – compounds binding human beta amyloid fibrils, displacing Thioflavin S; shares compounds with Tau fil binding; Abeta1-42 fibrillization, thioflavin S fluorescence, overnight 37 C; Potency, µM; 60 tested, 50% active; AID 956; calls by dose curve
Target sequence (P05067 whole entry, looked up): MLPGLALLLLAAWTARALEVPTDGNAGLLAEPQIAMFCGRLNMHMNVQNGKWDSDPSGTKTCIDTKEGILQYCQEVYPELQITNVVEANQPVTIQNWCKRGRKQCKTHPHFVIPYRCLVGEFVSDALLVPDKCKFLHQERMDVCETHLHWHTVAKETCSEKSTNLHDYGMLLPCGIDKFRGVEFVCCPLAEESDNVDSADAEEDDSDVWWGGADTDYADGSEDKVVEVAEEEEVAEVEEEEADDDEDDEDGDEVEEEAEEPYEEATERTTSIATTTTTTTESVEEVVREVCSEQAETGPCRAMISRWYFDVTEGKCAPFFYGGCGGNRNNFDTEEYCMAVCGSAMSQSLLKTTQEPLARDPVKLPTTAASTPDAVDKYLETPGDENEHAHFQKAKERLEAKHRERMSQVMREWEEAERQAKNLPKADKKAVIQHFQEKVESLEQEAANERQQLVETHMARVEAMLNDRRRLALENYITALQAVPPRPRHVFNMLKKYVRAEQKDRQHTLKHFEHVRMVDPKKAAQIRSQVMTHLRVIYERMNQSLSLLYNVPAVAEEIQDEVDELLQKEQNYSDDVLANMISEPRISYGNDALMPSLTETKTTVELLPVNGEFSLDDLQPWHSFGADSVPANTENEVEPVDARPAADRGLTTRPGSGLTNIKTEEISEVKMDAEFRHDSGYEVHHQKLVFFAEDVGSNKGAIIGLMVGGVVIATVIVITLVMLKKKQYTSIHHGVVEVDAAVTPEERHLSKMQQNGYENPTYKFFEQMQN
CHO via 24h – cytotoxicity in CRE-bla CHO cells at 24 h. 120 tested, under 10 active. AID 905. CRE-bla CHO viability, ATP luminescence, 24 h. activity, negative = viability loss, % at 46.1 µM. shares compounds with CRE Fsk mod
CHO via 40h – cytotoxicity in CRE-bla CHO cells at 40 h; shares compounds with CRE Fsk mod; CRE-bla CHO viability, ATP luminescence, 40 h; Potency, µM, actives largely listed as inhibitors; 120 tested, under 10 active; AID 906
CRE-luc potent – boosts CRE luciferase signal in HEK293 cells; shares compounds with CRE Fsk mod; HEK293 CRE-luc2P, NKH477 EC10 potentiation, luminescence, 4 h; Potency, µM (top dose mostly 38.3 µM), usual class: activators; 120 tested, 80% active; AID 907
Of the large screens only hits and unclear results are named; the others gave an inactive call (follow-up assays come after a bar, where shown). Unless noted, the call rests on the fitted dose curve; in most records, active means well fitted curve in the direction sought with a large enough effect; inconclusive means small, poorly fitted or top-dose-only effect, or another doubt; inactive means no such curve, though single readings can be large; an effect the other way counts as inactive or inconclusive.

Cc1ccc(CNS(=O)(=O)c2c(C)nc3sc(C)cn3c2=O)cc1	none (no result: Hsp90 Hop PPI, CRE Fsk mod, ALOX15 inhib, Tau fil binding)
COc1ccc(-c2cc([C@H](O)[C@@H]3CCCCN3)c3ccccc3n2)cc1	none
CCC(C)COC(=O)c1ccc(C(=O)O)cc1 (stereo unspecified)	Hsp90 Hop PPI inconclusive | tau ThS displ inactive | aSyn ThS bind inactive | Abeta ThS bind inactive
CCOc1ccc(NC(=O)c2ccc3c(c2)nnn3C2CCCC2)cc1	none (no result: Hsp90 Hop PPI, CRE Fsk mod, ALOX15 inhib, Tau fil binding)
COc1cc(/C=C/C(=O)N2CCC=CC2=O)cc(OC)c1OC	none (no result: Hsp90 Hop PPI, CRE Fsk mod, IkB signaling, Tau fil binding)
COc1cc(N[C@@H](C)CCCN)c2ncccc2c1	IkB signaling inconclusive, Tau fil binding 5.01µM | tau ThS displ inactive | aSyn ThS bind inactive | Abeta ThS bind inactive
COc1ccc2c(c1)C(=NO)c1cc(OC)ccc1-2	Tau fil binding 3.98µM | tau ThS displ inconclusive | aSyn ThS bind inconclusive | Abeta ThS bind 4.07µM
Cc1cccc(NC(=O)c2oc3ccc(S(=O)(=O)N(C)C4CCCCC4)cc3c2C)c1C	none (no result: Hsp90 Hop PPI, CRE Fsk mod, ALOX15 inhib, Tau fil binding)
CCOc1ccc(CNc2ccc(N3CCCC3)cc2)cc1	Hsp90 Hop PPI inconclusive, ALOX15 inhib 3.16µM, Tau fil binding 5.01µM | tau ThS displ inactive | aSyn ThS bind inconclusive | Abeta ThS bind 4.3µM
COc1cc2c(cc1OC)-c1c(OC)c(OC)cc3ccnc(c13)C2=O	Hsp90 Hop PPI inconclusive, CRE Fsk mod inconclusive, Tau fil binding 32µM | CHO via 24h inactive | CHO via 40h inconclusive | CRE-luc potent 0.16µM
CC(C)(C)c1ccccc1NC(=O)c1ccco1	CRE Fsk mod inconclusive
c1ccc(Nc2ccccc2Nc2ccccn2)nc1	none
O=C(c1c[nH]c2ccccc12)C(O)C(c1ccccc1)N1CCOCC1 (stereo unspecified)	none
CCOC(=O)c1cc2c(=O)n3cc(C)ccc3nc2n(Cc2cccnc2)c1=N	none
COc1cc(NC(=O)c2cccc3c2C(=O)N(Cc2cccnc2)C3)cc(OC)c1OC	Hsp90 Hop PPI inconclusive, CRE Fsk mod 2µM | CHO via 24h inactive | CHO via 40h inconclusive | CRE-luc potent 0.79µM
CCOc1ccc(C(C)=O)cc1N1C(=O)C2C3C=CC(C3)C2C1=O (stereo unspecified)	Hsp90 Hop PPI inconclusive, CRE Fsk mod inconclusive | tau ThS displ inactive | aSyn ThS bind inactive | Abeta ThS bind inactive
O=c1c2sc3ccccc3c2n(Cc2ccccc2F)c(=O)n1CCc1ccccc1	none (no result: Hsp90 Hop PPI, CRE Fsk mod, ALOX15 inhib, Tau fil binding)
CC(C)c1cc(Nc2cccc(O)c2)cc(C(C)C)c1O	Hsp90 Hop PPI inconclusive, CRE Fsk mod inconclusive, IkB signaling inconclusive, ALOX15 inhib 10µM, Tau fil binding 7.94µM | tau ThS displ 4.94µM | aSyn ThS bind 3.64µM | Abeta ThS bind 3.45µM
CCN1Cc2cccc(C(=O)Nc3ccc(F)cc3)c2C1=O	none (no result: Hsp90 Hop PPI, CRE Fsk mod, ALOX15 inhib, Tau fil binding)
COc1nc(Nc2nc3ccccc3c(=O)[nH]2)nc2ccc(C)cc12	CRE Fsk mod 1.58µM, IkB signaling inconclusive | CHO via 24h inconclusive | CHO via 40h 3.98µM | CRE-luc potent inconclusive
COc1cc(NCC[C@@H]2CCCCN2)c2ncccc2c1	IkB signaling inconclusive

Bioassay records (PubChem)
